Measurements from ChEMBL document CHEMBL4513216, “Probing the Open Global Health Chemical Diversity Library for Multistage-Active Starting Points for Next-Generation Antimalarials” (ACS Infect Dis, 2020).
Screen size: about 65,000 compounds; about 2,100 (3.2%) showed an effect of 50% or more. The median lay at about -52%. This excerpt belongs to a sample that is enriched for strong results.

tested on: Plasmodium falciparum; test: Screen against P. falciparum Asexual Blood Stage (ABS), at 5uM; type: functional, Dd2; conditions: tested at 5 uM

SMILES	INHIBITION
CN1CCC2(CC1)CN(C(=O)c1cccnc1)c1ccc(Cl)cc12	57.5%
Cc1ccc(OC2(C(=O)N(C)Cc3ccoc3)CCNCC2)cc1	63.5%
O=C(NCc1cc[nH]n1)NCC(c1ccccc1)N1CCOCC1 (stereo not drawn)	-82.7%
O=C(O)c1cc(-c2ccc3c(c2)OCO3)cc(S(=O)(=O)NC2CC2)c1	-33.6%
Cc1cc(NC(=O)CN(c2ccccc2)C(C)C)on1	-5.31%
COCCCn1ccc(NC(=O)NCCCn2ccnc2)n1	-58.9%
Cc1ccc(CN(CCCn2ccnc2)Cc2c[nH]nc2C(C)(C)C)s1	33.5%
CCc1csc(CNc2cc(C)nc(-c3cccnc3)n2)n1	4.15%
C[C@H](O)CNc1cc(-c2ccncc2)ncn1	-170%
O=C(NC1CCCC1)O[C@H]1COCCN(c2nc3ccccc3o2)C1	-59.6%
Cc1ncc(CN2CCc3nc4cc(C(C)(C)C)nn4c(O)c3C2)n1C	-104%
O=S(=O)(c1ccccc1)N1CCC2(CCCN2Cc2cccnc2)C1 (stereo not drawn)	-12%
Cn1nc2c(cc1=O)CN(Cc1coc(-c3ccccc3)n1)CC2	-138%
CCCc1ccc(OCCNCc2ccco2)c(OC)c1	51.5%
CC(C)(C)n1nnnc1CN(CCc1ccccc1)Cc1ccccc1	20.2%
COc1cccc(CN(C)C(=O)CN2CC(n3nc(C)cc3C)C2)c1	63.3%
O=C1CCC2(CCN(c3cccc(C(F)(F)F)n3)CC2)CN1CCO	-33.7%
Cc1cc2n(n1)CC(CNC1CCN(Cc3ccccn3)CC1)CN2 (stereo not drawn)	-50.7%
Cc1ccc(-c2noc(CN3CCc4cncnc4C3)n2)cc1	59.7%
CC/C=C(\C)CN1CCC(CNC(=O)c2c[nH]c(=O)c(Cl)c2)C1 (stereo not drawn)	-7.22%
COc1ccc(F)c(CN2CCCC3(CCN(C4CCOCC4)C3)C2)c1 (stereo not drawn)	3.41%
O=S(=O)(N1CCCCC1)N1CCCN(CC2CCCO2)CC1 (stereo not drawn)	-12.8%
CCN(C(=O)CCOC)C(c1ccc(Cl)cc1)c1ccccn1 (stereo not drawn)	-56.9%
CCc1cnc(N2C[C@@H]3C[C@H](C(=O)NCC(C)C)[C@H](C2)O3)nc1	-47.5%
NC(=O)C1(Cc2ccc(-c3ccccc3)cc2)CCCNC1 (stereo not drawn)	61.1%
O=C(Nc1cccc(N2CCOCC2)c1)N[C@H](CO)c1ccccc1	-104%
c1ccc(-c2nc(CN3CCCCC3Cn3cncn3)co2)cc1 (stereo not drawn)	-87.1%

SMILES	INHIBITION
Cc1cc(C(=O)NCCc2nc3c(s2)CCCC3)n(C)n1	-90%
CN(CC1CCCO1)c1nc(-c2cccnc2)nc2c1CCNCC2 (stereo not drawn)	-40%
Cc1nn(C)c(N(C)C)c1CNCC(O)COc1cccc(F)c1 (stereo not drawn)	-0.711%
CCCn1cc(CN2CCOCC2c2[nH]ncc2C)cn1 (stereo not drawn)	-155%
CC(C)CC(=O)N(C)Cc1nc(C(F)(F)F)cs1	-49.5%
COc1cccc(CN2CC[C@H]3[C@@H](C2)[C@H](c2ccsc2)CN3C(C)=O)c1	54.8%
Cc1cc(=O)n2nc(-c3cccs3)nc2n1CC(=O)NC(C)C	-10.8%
Cc1noc(Cl)c1CCC(=O)N1CCN(c2ncccn2)CC1	-34.8%
CC1CCCCN1C(=O)CCc1nnc(-c2ccccc2)o1 (stereo not drawn)	-26.9%
COc1ccc(-c2csc3c2c(N)nc(=O)n3CCCN(C)C)cc1	54.2%
COc1ccccc1CNC(Cc1cccs1)c1nc(C)c(C)s1 (stereo not drawn)	59.8%
CC(C)NC(=O)C1CCN(C(C)C(=O)N2CCc3sccc3C2)CC1 (stereo not drawn)	-14.7%
COc1nccc(N2CC[C@@H](N3CCC(O)CC3)[C@H](O)C2)c1C#N	-75.9%
CN(Cc1nnc(C2CC2)n1C)S(=O)(=O)c1ccccc1C#N	-108%
CC(C)(C)c1n[nH]cc1CNCC1CCN(C2CC2)C1 (stereo not drawn)	52.2%
CCC(CO)N(Cc1ccsc1)Cc1cccc(O)c1 (stereo not drawn)	67.6%
CS(=O)(=O)N1CCC2(CC1)CC(NCC1CC1)c1ccccc12 (stereo not drawn)	48.3%
Cc1nc2c(c(NCC(O)C(F)(F)F)n1)CCNCC2 (stereo not drawn)	-121%
Cc1cccc(CN2CCCC3(CCN(C4CCSCC4)C3)C2=O)c1 (stereo not drawn)	6.83%
O=C(O)c1cn(CC2CCCN(c3nccc4occc34)C2)nn1 (stereo not drawn)	-30.1%
Cc1cc(C)n(C2CN(CC(O)c3ccc(F)cc3)C2)n1 (stereo not drawn)	62.8%
CCOc1cccc2c1OCC(=O)N(c1ccc3c(c1)OCCO3)C2	-105%
CN1CCN([C@H]2CCN(C(=O)c3cc(Cl)cn3C)C[C@H]2CCCO)CC1	-28.7%
CC(C)c1nc(O)c2nnn(C[C@@H]3CCCN(Cc4cccs4)C3)c2n1	-32.9%
COc1ccc(CNC(C)c2cccc(Cl)c2)c(OC)c1OC (stereo not drawn)	43.3%
Cc1cc2n(n1)CCN(c1nc(N(C)C)nc3c1CCNC3)C2	57.8%
